IL-1B inflam inh: inhibitors of inflammasome signaling (IL-1 beta secretion); THP-1 LPS/ATP IL-1B secretion, AlphaLISA, 16 h; hits give low values; activity change, % at 57.5 µM; actives 4.7% (n = 360,000); in the data active = activity change below about -50%; inconclusive = mostly about -30% to -49%
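THP-1 cells pretreated 1 hr with compounds (up to 57.5 uM final), then stimulated with LPS (250 ng/mL final) plus ATP (1.25 mM final); secreted IL-1B measured by AlphaLISA after 16 hr, decreased signal indicating inhibition.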
HT1080-NT tox: kills 2HG-producing HT-1080-NT fibrosarcoma cells; AID 686970; Potency, µM (series often up to 46.1 µM), without a hit: at the top dose activity, negative = less viability, actives largely listed as cytotoxic; HT-1080-NT fibrosarcoma viability, CellTiter-Glo ATP luminescence, 48 h; actives 1.6% (n = 360,000);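 note: NT is the 2HG producing partner of a matched IDH1 knockdown line; potency is the fitted concentration of half-maximal effect; 0% = DMSO-treated cells and -100% = media-only wells without cells; nearly all actives have a fitted effect of over 55% in size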
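Fibrosarcoma NT cells, 750 per well in 5% FBS RPMI, were exposed to compound for 48 hours. Viability: CellTiter-Glo luminescence.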
TDP1 cell noCPT: qHTS for Inhibitors of human tyrosyl-DNA phosphodiesterase 1 (TDP1): qHTS in cells in absence of CPT | actives 15% (n = 420,000) | Potency, µM (highest dose often 46.2 µM), without a hit: at the highest dose activity change, negative = growth inhibition, most hits filed as inhibitors | DT40 Tdp1-/- hTDP1 cells, no CPT, ATP luminescence, 48 h; note: potency is the fitted concentration of half-maximal effect; nearly all actives have a fitted effect of over 55% in size
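Camptothecin absent (DMSO only). Human TDP1-complemented DT40 knockout cells, 400 cells/well, 37 °C for minimum 48 hr; ATP measured via CellTiter-Glo, 30 min dark incubation, luminescence.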
HT1080 IDH1KD tx: kills HT-1080 cells with IDH1 knockdown | AID 686971 | Potency, µM (top dose mostly 46.1 µM), without a hit: at the highest dose activity, negative = toxicity, actives largely listed as cytotoxic | HT-1080 IDH1 knockdown viability, ATP luminescence, 48 h | actives 2% (n = 360,000);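 note: potency is the fitted concentration of half-maximal effect; 0% = DMSO wells and -100% = cell-free medium wells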
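Knockdown cells (IDH1KD HT-1080) received compounds 2 h after plating at 750 cells/well and were kept 48 h at 37 °C in 5% FBS RPMI. A CellTiter-Glo luminescence read gave % activity for curve fitting.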
DT40 TDP1 CPT: DT40-hTDP1 cell growth loss with CPT. Potency, µM (titrated, usually from 46.2 µM), inactives show at the highest dose activity change, negative = growth inhibition, hits mostly inhibitors. AID 686979. actives 12% (n = 420,000). chicken DT40 Tdp1-/-;hTDP1 cells + 20 nM CPT, ATP luminescence, 48 h; note: potency is the fitted concentration of half-maximal effect; nearly all actives have a fitted effect of over 55% in size
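Chicken DT40 Tdp1-/- cells complemented with human TDP1, 400 cells/well, exposed to compounds plus 20 nM camptothecin for at least 48 h at 37 C; viability read as ATP content by CellTiter-Glo luminescence.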
Active calls of the source: *; ? = inconclusive; · = not tested or not shown; [ ] = remark or other dose. A selection: hits, their analogues and other compounds. The true share with any hit is near 19%. Unless noted, calls come from the whole dose curve; as a rule, active = well fitted curve in the direction sought with a large enough effect; inconclusive = small, poorly fitted or top-dose-only effect, or another doubt; inactive = no such curve, though single readings can be large; an effect the other way counts as inactive or inconclusive. Unless noted, % is set by controls: 0 for no effect and ±100 for the full control effect.

SMILES	IL-1B inflam inh	HT1080-NT tox	TDP1 cell noCPT	HT1080 IDH1KD tx	DT40 TDP1 CPT
Cc1ccc(NC(=O)CSc2ccc(-c3ccco3)nn2)c(C)c1	4.7	-2.0%	?	4.2%	?
COc1ncc2nc(-c3cccs3)c(=O)n(Cc3cccs3)c2n1	·	·	8.8%	·	20.1%
Cc1cc(OCC(=O)Nc2ccncc2)c(C)cc1Br	-12.6	0.6%	-17.4%	?	?
CN(CC(=O)Nc1cc(S(=O)(=O)N2CCCCCC2)ccc1Cl)Cc1ccc2c(c1)OCO2	51.8	-1.2%	?	-18.7%	16.4µM*
CC(C)(C)OC(=O)N1CCC(c2c(C(=O)N3CCN(C4CCCCC4)CC3)cnn2-c2ccc(F)cc2)CC1	5.9	14.2%	10.0%	-6.4%	-18.2%
CC(C)c1nnc(NC(=O)CCC(=O)NC2CCCc3ccccc32)s1 (configuration not stated)	43.8	4.4%	14.6µM*	-2.8%	?
CCCCOc1ncnc2c1[nH]c1ccc(OC)cc12	22.9	-3.4%	?	0.9%	?
Cc1cnc(C)c(Nc2nc(C(N)c3ccccc3)cs2)n1 (configuration not stated)	0.0	?	?	?	?
CCN(C(=O)COC(=O)CNS(=O)(=O)c1ccc(SC)c([N+](=O)[O-])c1)C1CCCCC1	20.9	-4.1%	-12.2%	-0.2%	-28.1%
O=C(Nc1ccccc1-c1cn2c(CN3CCNCC3)csc2n1)c1cnc2ccccc2n1	·	·	5.62µM*	·	3.55µM*
COc1ccccc1NC(=O)CN(C)S(=O)(=O)c1cccc2cccnc12	-19.0	3.3%	18.4µM*	0.0%	35.5%
C/C(=N\NC(=O)C1(C)CC1(Br)Br)c1ccc(NC(=O)C2CCC2)cc1 (configuration not stated)	12.1	?	?	?	18.4µM*
Cc1ccc(OCc2cc(C(=O)N3CCCC3)no2)cn1	-2.6	-5.5%	?	-1.5%	-29.8%
COc1ccc(C)cc1N(C(=O)c1ccccc1)c1nc2ccccc2s1	-2.9	-11.5%	?	-10.4%	-28.1%
COc1ccc(-c2cc(C(F)(F)F)nc(-n3cc(Cl)cn3)n2)cc1	·	?	?	3.4%	14.6µM*
CCOC(=O)C(C)/C(C)=N/NC(N)=S (configuration not stated)	-60.1*	?	?	-6.5%	18.4µM*
CC(C)CCN1C(N(C)C)=NC[C@@H]1C	-14.6	0.0%	5.3%	-0.8%	9.3%
C[C@H](CO)N1C[C@H](C)[C@@H](CN(C)S(C)(=O)=O)Oc2c(NC(=O)C3CCCCC3)cccc2C1=O	-9.6	1.1%	-5.4%	-1.3%	-14.4%
CCCNc1sc(S(=O)(=O)CCC)nc1S(=O)(=O)c1ccc(C)cc1	1.6	-1.6%	?	-4.0%	?
COCCOC(=O)C1=C(C)N=C2SCCC(=O)N2C1/C=C/c1ccccc1 (configuration not stated)	-22.7	-1.6%	18.4µM*	12.7%	18.4µM*
CCCN1CCC(=NNc2ccc(S(=O)(=O)N3CCOCC3)cc2[N+](=O)[O-])CC1	4.0	?	2.59µM*	14.6µM*	2.59µM*
OCc1ccccc1-c1nc(NCc2ccccc2)nc2ccsc12	0.0	-24.0%	-25.2%	?	?
COCCn1cc(C(=S)N2CCOCC2)c2ccccc21	23.9	8.6%	4.8%	0.7%	-28.5%
O=C(NCc1cccc(Cl)c1)C1CCC(=O)N(CCCN2CCCC2=O)C1 (configuration not stated)	11.2	2.0%	5.0%	2.0%	7.0%
COc1ccc(C2/C=C\CN(S(=O)(=O)c3ccc(C)cc3)CC(=O)N2Cc2cccc(F)c2)cc1 (configuration not stated)	27.2	-2.1%	?	-4.7%	14.6µM*
SMILES	IL-1B inflam inh	HT1080-NT tox	TDP1 cell noCPT	HT1080 IDH1KD tx	DT40 TDP1 CPT
CN1OC[C@@H]2CN(Cc3cc(Cl)cc(Cl)c3)[C@H](c3cccc(Oc4ccccc4)c3)C[C@@H]21	?	-1.6%	?	-0.1%	?
CCN1C(=O)[C@H]2[C@@H](c3ccc(-c4cccc(Cl)c4)c(OC)c3)N[C@@](C)(C(=O)OC)[C@H]2C1=O	-7.3	-0.5%	?	-4.1%	13µM*
Cn1c(=S)c2[nH]c(SCc3cccnc3)nc2n(C)c1=O	42.7	9.4%	?	-0.8%	?
Cn1cc(/C=C(\C#N)C(=O)Nc2cccc([N+](=O)[O-])c2)c2ccccc21	-26.4	14.3%	8.2µM*	15.7%	13µM*
O=C(COC(=O)/C=C/C(=O)N1CCN(c2ccccc2)CC1)NC(c1ccccc1)c1ccccc1	-54.4*	-7.0%	?	-13.7%	?
CC(=O)c1c(C)oc2ccc(N(C(=O)Oc3ccccc3)S(=O)(=O)c3ccc(Cl)cc3)cc12	·	·	-10.0%	·	-2.5%
COCCN1Cc2cccc(C(=O)NC(C)CCc3ccco3)c2C1=O (configuration not stated)	3.5	-9.7%	-4.2%	-14.9%	-0.4%
CCCC/C(O)=C1\C(=O)CCCC1=NCCc1c(C)[nH]c2ccc(OC)cc12	-24.7	2.8%	?	-12.9%	?
O=C(NCCC1CCCCN1S(=O)(=O)c1ccccc1)C(=O)Nc1ccccc1 (configuration not stated)	-15.7	2.5%	?	-0.1%	?
CCCCCC1CCC(c2n[nH]c(=S)n2C)CC1 (configuration not stated)	3.7	-18.5%	2.91µM*	-24.2%	7.31µM*
COc1ccc(-c2nc3cc(C)ccc3cc2CN(C(=O)c2ccc(C)s2)C2CC2)cc1OC	·	·	20.6µM*	·	-11.9%[9.04 µM]
CC(=O)c1cccc(NC(=O)C2CCCN(c3nnc(-n4cccc4)s3)C2)c1 (configuration not stated)	·	·	16.4µM*	·	?
Cc1ccc(CNC(=O)Nc2nnc([C@@H]3C[C@H](O)[C@@H](CO)O3)s2)cc1	-0.6	15.6%	-18.0%	12.0%	-7.6%
Cc1ccc(NC(=O)CNc2ccccc2N2CCCC2=O)cc1S(=O)(=O)N1CCOCC1	5.0	7.5%	?	14.4%	?
Cc1ccc(N2C=Nc3ccc(C)c4nc(C)cc2c34)cc1	-51.6*	-11.3%	?	-12.5%	?
C=C(C)CC(Nc1ccc(OC)cc1)c1ccco1 (configuration not stated)	0.0	11.7%	-4.7%	9.6%	-4.6%
CCC(=O)NC(=S)NNC(=O)COc1ccc(Br)cc1	0.0	1.1%	1.2%	14.9%	6.6%
CCc1cc2ccc(C)cc2nc1SCC(=O)N1CCN(C(=O)c2ccco2)CC1	?	-1.9%	18.4µM*	-1.6%	?
CCc1nnc(NC(=O)c2ccc(S(=O)(=O)N(CC(C)C)CC(C)C)cc2)o1	55.6	?	18.4µM*	?	20.6µM*
O=C1CS(=O)(=O)C2(C(=O)N(Cc3ccccc3)c3ccccc32)N1c1ccccc1 (configuration not stated)	·	·	-10.8%	·	-10.1%
O=C(NCC(c1ccco1)N1CCCC1)c1cc2cc(Cl)ccc2o1 (configuration not stated)	-25.8	-9.7%	?	-9.6%	18.4µM*
C=C(C)COc1ccc(-c2ncncc2-c2ccccc2OC)c(O)c1	-15.6	-13.6%	?	-12.8%	?

From PubChem BioAssay
